BoNT-F LC inh – inhibitors of Botulinum neurotoxin F light chain protease. Multiplex microsphere protease cleavage assay, flow cytometry. inhibition, % at 10 µM. 0.22% of 360,000 active. AID 588497; in the data active = inhibition above about 35%, passing the limit was not always enough; inconclusive = no clear call, values can overlap the other calls; note: plate controls were buffer without enzyme for full effect and enzyme alone for no effect
Anthrax LF inh2 – anthrax lethal factor protease inhibition. P15917. multiplex microsphere protease cleavage assay, LF. inhibition, % at 10 µM. 0.12% of 360,000 active. AID 588501; note: plate controls were buffer without enzyme for full effect and enzyme alone for no effect
Target sequence (P15917 whole entry, looked up): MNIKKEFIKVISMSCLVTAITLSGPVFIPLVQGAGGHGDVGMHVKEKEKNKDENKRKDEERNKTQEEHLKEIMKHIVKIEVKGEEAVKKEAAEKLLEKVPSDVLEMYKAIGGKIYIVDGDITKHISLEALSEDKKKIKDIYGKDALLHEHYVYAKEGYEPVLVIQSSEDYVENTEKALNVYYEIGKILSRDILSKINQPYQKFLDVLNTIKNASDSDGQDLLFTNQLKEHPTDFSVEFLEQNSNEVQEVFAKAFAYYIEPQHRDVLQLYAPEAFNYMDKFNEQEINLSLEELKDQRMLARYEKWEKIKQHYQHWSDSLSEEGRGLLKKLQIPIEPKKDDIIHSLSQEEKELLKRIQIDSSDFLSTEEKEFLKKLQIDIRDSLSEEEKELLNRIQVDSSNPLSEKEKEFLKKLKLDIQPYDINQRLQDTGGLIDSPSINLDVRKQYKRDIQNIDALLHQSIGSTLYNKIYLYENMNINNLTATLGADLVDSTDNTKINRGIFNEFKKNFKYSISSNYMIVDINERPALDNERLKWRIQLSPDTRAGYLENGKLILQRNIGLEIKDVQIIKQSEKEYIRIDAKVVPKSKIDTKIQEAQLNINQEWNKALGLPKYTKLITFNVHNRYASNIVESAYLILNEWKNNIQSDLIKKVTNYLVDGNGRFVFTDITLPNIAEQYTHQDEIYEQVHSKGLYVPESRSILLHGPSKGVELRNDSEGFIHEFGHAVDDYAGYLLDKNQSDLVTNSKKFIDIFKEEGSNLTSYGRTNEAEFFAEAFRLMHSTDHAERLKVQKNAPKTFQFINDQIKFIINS
GDH-TPI inh – GDH-TPI coupled enzyme inhibition counter-screen; GDH-TPI coupled enzyme counterscreen, NADH absorbance; inhibition, % at 4.8 µM; 1.2% of 360,000 active; AID 588335; in the data active = inhibition above about 30%;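 note: 0% = DMSO wells and 100% = wells lacking the enzyme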
BoNT-A LC inh2 – BoNT A light chain protease inhibition. multiplex microsphere protease substrate cleavage, flow cytometry. inhibition, % at 10 µM. 0.17% of 360,000 active; note: plate controls were buffer without enzyme for full effect and enzyme alone for no effect
Bead autofluor – counter-screen for toxin protease inhibitors: compound fluorescence. compound autofluorescence counterscreen, microsphere flow cytometry; stronger effect = higher value. fluorescence intensity (no concentration beside the values). 3.1% of 360,000 active. AID 624483; in the data active = fluorescence intensity above about 16000; inconclusive = no clear call, values can overlap the other calls
Mtb FBA inh – inhibits M. tuberculosis FBA enzyme | purified M. tuberculosis FBA, fluorescence read-out | 2.3% of 360,000 active | inhibition, % at 1 µM | AID 588726; in the data active = inhibition above about 27%;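 note: 0% = vehicle and 100% = reference inhibitor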
* hit, by the source's call; ? = inconclusive; . = no result shown. Compounds with a hit are over-represented: about 6.6% of the library has one in this group of screens. Cut-off read from the data, not from the text of the source, unless noted: active = inhibition above about 30%; inconclusive = no clear call, values can overlap the other calls; inactive = below that.

SMILES	BoNT-F LC inh	Anthrax LF inh2	GDH-TPI inh	BoNT-A LC inh2	Bead autofluor	Mtb FBA inh
COc1cccc(-c2nn3c(-c4ccccn4)nnc3s2)c1	3	-7	-11	?	19346*	1
CN1CCC(N2CC3CC(C2)c2cccc(=O)n2C3)CC1 (stereo unspecified)	-6	0	6	-2	24622*	0
O=C(Nc1ccc(S(=O)(=O)N2CCN(Cc3ccccc3)CC2)cc1)c1cnccn1	-6	-3	4	-2	16875*	-1
O=C(Nc1cccc(Cl)c1)N1CCSc2cc(Cl)ccc21	3	-6	7	1	19711*	0
Cc1cccc(NC(=O)c2nc[nH]c2C(=O)N2CCc3ccccc3C2)c1	4	3	-6	0	4267	1
O=C(Cc1ccccc1)NS(=O)(=O)c1ccccc1	-4	-1	.	0	6073	3
Cc1ccccc1C(=O)NNc1ccc([N+](=O)[O-])cc1	10	-8	14	?	19390*	2
COc1cc(C2NC(=O)NC(C)=C2C(=O)NCc2ccccc2)c(Cl)cc1O (stereo unspecified)	-7	0	-2	0	9571	-2
CCOC(=O)N1CCN(C(=S)NC(=O)c2ccnn2C)CC1	-4	0	-2	0	2314	-4
Fc1ccc(-n2c(-c3ccco3)nc3nc4ccccc4nc32)cc1	8	6	12	0	3941	126*
O=C(Cc1ccccc1)Nc1nc(=O)c2ccccc2s1	0	2	0	0	2315	2
CCCCN1C(=O)C(NC(=O)c2cccnc2)(C(F)(F)F)C2=C1CC(C)(C)CC2=O (stereo unspecified)	3	-2	13	2	23010*	0
Oc1[nH]c2ccccc2c1N=NC(=S)NCC1CCCO1 (stereo unspecified)	1	1	21	0	2148	-8
CN(C)Cc1c(O)ccc2c(-c3ccccc3)cc(=O)oc12	-1	-7	3	0	4989	10
CCN1CCN=C1Nc1ccccc1	-4	-6	-1	0	4003	3
O=C(NCCC1CCCCN1S(=O)(=O)c1ccccc1)C(=O)NCc1cccnc1 (stereo unspecified)	-10	2	5	0	5714	4
O=C(NCc1cccs1)c1noc2c1CCCC2	-4	-4	0	-2	11822	3
CCOC(=O)C1CCCN(C(=O)c2cncc(Br)c2)CC1 (stereo unspecified)	1	-8	2	0	3955	0
O=C(NC1CCCCC1)c1noc2c1CCCCC2	1	1	5	2	22953*	2
COc1cccc(-c2cc3c(=O)n(-c4ccccc4)c(=S)[nH]c3s2)c1	34	2	38*	2	4574	4
O=C(O)c1c(C(=O)O)c(-c2ccc(F)cc2)n2c1CCC2	?	3	-7	3	4133	7
O=C(c1cc(-c2ccco2)nc2ccccc12)N1CCN(c2ccc(F)cc2)CC1	-12	-4	8	-1	2395	8
CCc1cc(CNC(=O)c2ccc(OC3CCN(C(C)=O)CC3)c(OC)c2)on1	10	6	-1	4	5834	1
COc1ccc(CCN2C(=NC(C)=O)SC3CS(=O)(=O)CC32)cc1OC (stereo unspecified)	-7	-4	-3	-1	5658	-2
CN(C)c1ccc(C=NCCC2(c3ccccc3)CCOC(C)(C)C2)cc1 (stereo unspecified)	3	0	56*	0	4223	0
SMILES	BoNT-F LC inh	Anthrax LF inh2	GDH-TPI inh	BoNT-A LC inh2	Bead autofluor	Mtb FBA inh
COc1ccc(/C=C/C(=O)N(CC(C)C)CC(C)C)cc1Br	3	-3	3	?	21487*	-4
CC(C)(C)CCN1CCC(CN2CCNC2=S)CC1	-6	0	3	0	2891	0
CCOC(=O)N1CCN(C(=O)C[C@@H]2C[C@@]3(C(=O)OC)CCCCC=C3N(Cc3cccc4ccccc34)C2=O)CC1	-9	-9	.	0	4437	.
Cc1ccc(/C=c2\sc3nc(-c4cccs4)nn3c2=O)o1	3	-4	0	1	20038*	0
O=C(CCCc1nc(-c2ccccc2)no1)NCc1cccnc1	-8	0	12	?	24495*	-1
O=C(NCc1cccnc1)c1cc(C2CCCCN2C(=O)OCCF)on1 (stereo unspecified)	0	2	4	0	3910	0
Cc1c(C=NNc2ccccc2)[nH]c(=O)[nH]c1=O	-2	-8	32*	0	3516	6

Compound activity from PubChem BioAssay.
